# Measurements reported in PubChem BioAssay (Tox21).
# Results filed as inconclusive are left out. Active and inactive are the calls of the source. Calls follow the shape of the dose curve; as a rule, active = well fitted activation curve with a large enough effect in the repeat runs; inconclusive = weak or mixed curves; inactive = flat fitted curve, though single readings scatter.
# Experiment: A CellTox Green Cytotoxicity Assay to monitor cytotoxicity in HepG2 cells - 24 hour (AID 1224878); also: nearly all actives have a fitted effect of over 45% in size
# Conditions: CellTox Green fluorescence; series mostly up to 76.8 µM; cytotoxicity: at the top concentration
# From the text: National Center for Advancing Translational Sciences [NCATS]
# NIH Chemical Genomics Center [NCGC]
# U.S. Environmental Protection Agency [EPA]
# National Institutes of Environmental Health Sciences [NIEHS]
# National Toxicology Program [NTP]
# Cell-based models are critical for drug discovery. Determining the natural cytotoxic effects resulting from test compounds is an essential research activity. A CellTox Green Cytotoxicity Assay to monitor cytotoxicity in real time of continues cell culture during 40 hours of the compound treatment was used to screen Tox21 10K library compounds in HepG2 cells. CellTox Green Cytotoxicity Assay is a nonlytic, homogeneous, biofluorescent method to measure cytotoxicity in cell culture after experimental manipulation. The assay system uses a proprietary asymmetric cyanine dye that is excluded from viable cells but preferentially stains the dead cell's DNA. […] Viable cells produce no appreciable increases in fluorescence. Therefore, the fluorescence signal produced by the binding interaction with dead cell DNA is proportional to cytotoxicity.
# The mixture of HepG2 cell suspension and reagents were dispensed at 600cells/6 ul/well in 1536-well tissue culture treated black solid bottom plates using a Multidrop dispenser. After the assay plates were incubated at a 37 C/5% CO2 incubator for 5 hours, 23 nL of compounds dissolved in DMSO, positive and negative controls was transferred to the assay plate by a pintool work station. The plates were incubated at 37 C for 40 hours. The fluorescence intensity were measured at 0h, 8h, 16h, 24h, 32h and 40h time points using ViewLux plate reader during compound treatment.
# % is scaled to controls: 0 for no effect and ±100 for the full control effect; potency is read from the fitted curve at half-maximal effect.
Structure (SMILES),cytotoxicity,Potency
CC[N+]1(CC)CCC(=C(c2ccccc2)c2ccccc2)C1C (stereo not given),-4.12% [at 35.3 µM] (inactive),–
CNC(=O)CN(CCN(CCN(CC(=O)[O-])CC(=O)NC)CC(=O)[O-])CC(=O)[O-].O.[Gd+3],-3.41% [at 35.3 µM] (inactive),–
COc1cc2c(cc1OC)C(C(C(=O)N(CCc1ccc(OC)c(OC)c1OC)CCc1ccc(OC)c(OC)c1OC)c1ccccc1)=NCC2 (stereo not given),4.25% [at 35.3 µM] (inactive),–
O=C(O)CNCC(=O)O,-3.31% [at 6.97 µM] (inactive),–
CCCCc1nc2cccnc2n1Cc1ccc(-c2ccccc2-c2nnn[nH]2)cc1,-8.45% (inactive),–
CCCCCCOC(=O)NC(=N)c1ccc(NCc2nc3cc(C(=O)N(CCC(=O)OCC)c4ccccn4)ccc3n2C)cc1,–,23.9 µM (active)
NCC(=O)O,7.92% [at 15.8 µM] (inactive),–
Cc1nn(C)c(Oc2ccccc2)c1/C=N/OCc1ccc(C(=O)OC(C)(C)C)cc1,-4.49% (inactive),–
c1ccc(CNCCNCc2ccccc2)cc1,-4.92% [at 35.3 µM] (inactive),–
CC(=O)c1ccc2c(c1)N(CCCN(C)C)c1ccccc1S2,18.8% [at 35.3 µM] (inactive),–
C[N+](C)(C)CCOC(=O)CCC(=O)OCC[N+](C)(C)C,2.55% [at 35.3 µM] (inactive),–
CC(C)(COC(=O)c1ccccc1)COC(=O)c1ccccc1,5.67% (inactive),–
C=CC(=O)OCCOc1ccccc1,-1.4% (inactive),–
C[N+]1(CC2COC(c3ccccc3)(C3CCCCC3)O2)CCCCC1 (stereo not given),1.07% [at 35.3 µM] (inactive),–
NC(N)=NCCC[C@H](N)C(=O)O,-6.35% [at 6.97 µM] (inactive),–
CC(C)OC(=O)C(C)N(C(=O)c1ccccc1)c1ccc(F)c(Cl)c1 (stereo not given),-3.23% (inactive),–
CC(CSC(=O)c1ccccc1)C(=O)N1C[C@@H](Sc2ccccc2)C[C@H]1C(=O)O (stereo not given in full),-1.93% [at 15.8 µM] (inactive),–
Cc1cccc(C)c1OCC(=O)N[C@@H](Cc1ccccc1)[C@@H](O)C[C@H](Cc1ccccc1)NC(=O)[C@H](C(C)C)N1CCCNC1=O,0.275% [at 35.3 µM] (inactive),–
CCCCC(=O)OCC(=O)[C@H]1[C@H](C)C[C@H]2[C@@H]3C[C@H](F)C4=CC(=O)C=C[C@]4(C)[C@@]3(F)[C@@H](O)C[C@@]21C,1.65% [at 35.3 µM] (inactive),–
CC(C)(CO)[N+](=O)[O-],-6.1% (inactive),–

Structure (SMILES),cytotoxicity,Potency
CCOC(=O)c1cccnc1,-8.52% [at 35.3 µM] (inactive),–
CC(C)(O)c1ccc(CNC(=O)c2cccnc2Oc2ccc(F)cc2)cc1,0.878% (inactive),–
O=C(CS)Nc1ccccc1,-12.4% [at 35.3 µM] (inactive),–
CCOC(=O)NCCOc1ccc(Oc2ccccc2)cc1,0.389% (inactive),–
C=C(C)C(=O)OCCO,-0.684% (inactive),–
OCCNCc1ccccc1,-3.81% (inactive),–
Nc1cccc([N+](=O)[O-])c1,0.544% (inactive),–
C/C=C/C(=O)CC,1.31% [at 15.8 µM] (inactive),–
CCOc1ccc(N)c([N+](=O)[O-])c1,4.24% (inactive),–
NS(=O)(=O)c1ccc(N2CCCCS2(=O)=O)cc1,0.0067% [at 35.3 µM] (inactive),–
CCOC(=O)C(O)c1ccccc1 (stereo not given),-10.3% [at 35.3 µM] (inactive),–
Nc1cc(C(=O)O)c(O)c(S(=O)(=O)O)c1,-1.77% (inactive),–
c1ccc(-c2ccccn2)nc1,-11% (inactive),–
Cc1ccccc1S(=O)(=O)O,2.58% (inactive),–
O=C(O)c1ccc(-n2nc(-c3ccccc3O)nc2-c2ccccc2O)cc1,0.303% [at 35.3 µM] (inactive),–
COc1cc2nc(N(C)CCCNC(=O)C3CCCO3)nc(N)c2cc1OC (stereo not given),-5.79% [at 35.3 µM] (inactive),–
CC(=O)[O][Al],-0.113% (inactive),–
COc1cc(Cl)c(OC)cc1N,18.4% (inactive),–
Nc1ccc(N)c2c1C(=O)c1ccccc1C2=O,-34.1% (inactive),–
CCN(CC)c1ccc(C(=C2C=CC(=[N+](CC)CC)C=C2)c2cc(S(=O)(=O)O)ccc2S(=O)(=O)[O-])cc1,-13.5% [at 35.3 µM] (inactive),–
